# Source: PubChem BioAssay AID488969 (Vanderbilt High Throughput Screening Facility, 2010)
# In all, about 110,000 compounds were measured (“z-score”: median about -0.1, highest 2% from about 2 on). For the sample, the highest values were picked, then their nearest neighbours and some compounds at random. The source made the active and inactive calls.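 Rule for the calls: active = z-score in the third read window above 3 or below -3; inactive = the rest.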
# Target: Metabotropic glutamate receptor 8 (Rattus norvegicus) (UniProt P70579)
# Test: rat mGluR8 modulators via GIRK flux, primary screen, cell-based, thallium flux, HTS (AID 488969)
# Settings: HEK293 rat mGluR8, GIRK (G protein-gated inwardly rectifying potassium channel) thallium flux, FluoZin2; at 10 µM; stronger effect = higher value; submaximal glutamate (EC20) added with thallium
# Chain of Metabotropic glutamate receptor 8 (Rattus norvegicus) (P70579 whole entry, looked up): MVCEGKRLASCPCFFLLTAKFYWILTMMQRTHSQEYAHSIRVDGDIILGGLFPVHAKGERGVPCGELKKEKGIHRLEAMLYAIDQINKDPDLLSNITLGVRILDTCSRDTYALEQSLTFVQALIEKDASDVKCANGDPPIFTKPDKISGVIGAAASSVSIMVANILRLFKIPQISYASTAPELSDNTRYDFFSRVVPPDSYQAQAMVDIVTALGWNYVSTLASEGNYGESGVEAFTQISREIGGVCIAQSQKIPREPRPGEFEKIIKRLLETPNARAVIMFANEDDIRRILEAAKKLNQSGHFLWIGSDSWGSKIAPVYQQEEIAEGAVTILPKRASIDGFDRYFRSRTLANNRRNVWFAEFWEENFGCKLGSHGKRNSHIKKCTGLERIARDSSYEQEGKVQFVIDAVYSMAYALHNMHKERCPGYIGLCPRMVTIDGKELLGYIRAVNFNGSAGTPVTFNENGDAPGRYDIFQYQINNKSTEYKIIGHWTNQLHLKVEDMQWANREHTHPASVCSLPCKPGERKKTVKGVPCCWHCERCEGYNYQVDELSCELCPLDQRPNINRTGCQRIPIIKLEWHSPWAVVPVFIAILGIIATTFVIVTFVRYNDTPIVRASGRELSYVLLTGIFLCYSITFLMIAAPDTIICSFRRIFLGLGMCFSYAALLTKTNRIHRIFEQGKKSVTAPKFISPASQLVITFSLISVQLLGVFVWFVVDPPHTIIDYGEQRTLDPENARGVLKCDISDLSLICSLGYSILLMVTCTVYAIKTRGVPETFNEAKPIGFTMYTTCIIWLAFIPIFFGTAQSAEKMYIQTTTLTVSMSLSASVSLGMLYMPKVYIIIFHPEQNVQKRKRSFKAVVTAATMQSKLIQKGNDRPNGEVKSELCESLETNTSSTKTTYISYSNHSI
row,SMILES,z-score
1,CCOC(=O)C1(C)NC(c2ccco2)C2C(=O)N(c3ccc(C)cc3)C(=O)C21 (stereo not drawn),0.153
2,N#Cc1ccccc1NC(=O)c1ccccc1OCC(=O)Nc1ccc2c(c1)oc1ccccc12,-0.362
3,COc1cc(C(C)=O)ccc1COc1ccc(C(=O)OCC(=O)NC(C)(C)C)cc1OC,-0.573
4,O=C(NC(=S)NNC(=O)c1ccccc1O)c1ccco1,0.576
5,C=CCSc1nc2sc3c(c2c(=O)n1CC=C)CCc1ccccc1-3,-0.139
6,CN(CCc1ccccn1)S(=O)(=O)c1ccccc1F,0.185
7,CN(C)CCC1Sc2ccccc2Oc2ccccc21 (stereo not drawn),1.77
8,Cc1[nH]c2ccccc2c1/C=N/NC(=O)c1cc(-c2cccs2)[nH]n1,-0.101
9,CC1CC(=S)Nc2ccccc2S1 (stereo not drawn),1.11
10,CCC(=O)Nc1cccc(NC(=S)NC(=O)c2ccccc2)c1,-0.455
11,Cc1cc(NC(=O)c2ccc(COc3ccc(Cl)c(C)c3)o2)no1,-0.225
12,CC(=O)Nc1c(-c2ccc(F)cc2)nc2ccccn12,2.25
13,CC1(C)CC(=O)C=C(NC2CCCCCCC2)C1,-0.289
14,O=[N+]([O-])c1cc(/C=N/Nc2nc(N3CCOCC3)nc(N3CCOCC3)n2)ccc1Cl,-0.222
15,Cc1ccc(Cl)cc1N1CCN(C(=O)CSc2nnc3n2C(C)(C)Cc2ccccc2-3)CC1,1.18
16,CCNC(=O)COc1ccc(Br)cc1Cl,0.307
17,Cc1ccc(O)c(NC(=S)NC(=O)c2ccc(-c3ccc(Cl)cc3)o2)c1,0.233

row,SMILES,z-score
1,Cc1ccc(OCC(=O)Nc2ccc(C)c(S(=O)(=O)N3CCCCC3)c2)c([N+](=O)[O-])n1,6.89 (active)
2,CCOC(=O)Cc1csc(NC(=O)CSc2nnc(C(C)C)n2CC)n1,0.0208
3,CCc1ccc(C2NC(C(=O)O)CS2)cc1 (stereo not drawn),-0.258
4,COc1ccc(-n2cc(C(=O)O)c3ccccc3c2=O)cc1,2.28
5,C=CCN1C(=O)C(CC(=O)Nc2ccccc2)SC1=Nc1c(C)n(C)n(-c2ccccc2)c1=O (stereo not drawn),1.07
6,COC(=O)c1oc2ccc(Br)cc2c1NC(=O)CN1CCN(C)CC1,2.22
7,CCOC(=O)c1c(NC(=O)C2C3C=CC(C3)C2C(=O)O)sc2c1CCC(CC)C2 (stereo not drawn),3.71 (active)
8,Nc1ccc(-n2cnc3cc([N+](=O)[O-])ccc32)cc1,-0.118
9,N#C/C(=C\c1ccc(N2CCOCC2)c([N+](=O)[O-])c1)c1nc2ccccc2[nH]1,2.63
10,Cc1ccc(-c2noc(CCC(=O)NC3CCN(Cc4ccccc4)CC3)n2)cc1,2.02
11,CCn1c(=NC(=O)c2ccc(N3C(=O)CCC3=O)cc2)sc2c(OC)ccc(OC)c21,-0.536
12,COc1ccc(-c2csc(NC(=O)C3CCCCN3S(=O)(=O)c3ccccc3)n2)cc1 (stereo not drawn),1.82
13,Cc1ccc(NC(=O)CCn2cnc3cc(C)c(C)cc32)cc1,-0.642
14,COc1ccc(-c2noc(CCC(=O)NCC3CCN(Cc4cccc(C)c4)CC3)n2)cc1,0.183
15,O=C(CNC(=O)C12CC3CC(CC(C3)C1)C2)N1CCN(S(=O)(=O)c2cccs2)CC1,-0.178
16,Cc1ccc(N=Nc2c(N)[nH]n3c(=O)c4c(nc23)CCCC4)cc1,-0.696
